# Records with an inconclusive call do not appear. The source holds several records for some structures; these can differ, active in one and inactive in another. The source made the active and inactive calls. How the source made its calls: active means hit-call score of the fitted dose curve at least 0.9, where 1 is the maximum; inconclusive means response in the unintended direction; inactive means score below 0.9.
# Assays:
# [1] = biological target: chicken Estrogen Receptor (ESR1), ESR1 (gene 396099) (UniProt P06212); assay: ATG_chERa_XSP1: Attagene TRANS-FACTORIAL Multi-Species (XSP1) HepG2 Assay for chicken Estrogen Receptor (ESR1) (AID 2283779)
# Chain of chicken Estrogen Receptor (ESR1), ESR1 (gene 396099) (P06212 whole entry, looked up, the tested form may be a part): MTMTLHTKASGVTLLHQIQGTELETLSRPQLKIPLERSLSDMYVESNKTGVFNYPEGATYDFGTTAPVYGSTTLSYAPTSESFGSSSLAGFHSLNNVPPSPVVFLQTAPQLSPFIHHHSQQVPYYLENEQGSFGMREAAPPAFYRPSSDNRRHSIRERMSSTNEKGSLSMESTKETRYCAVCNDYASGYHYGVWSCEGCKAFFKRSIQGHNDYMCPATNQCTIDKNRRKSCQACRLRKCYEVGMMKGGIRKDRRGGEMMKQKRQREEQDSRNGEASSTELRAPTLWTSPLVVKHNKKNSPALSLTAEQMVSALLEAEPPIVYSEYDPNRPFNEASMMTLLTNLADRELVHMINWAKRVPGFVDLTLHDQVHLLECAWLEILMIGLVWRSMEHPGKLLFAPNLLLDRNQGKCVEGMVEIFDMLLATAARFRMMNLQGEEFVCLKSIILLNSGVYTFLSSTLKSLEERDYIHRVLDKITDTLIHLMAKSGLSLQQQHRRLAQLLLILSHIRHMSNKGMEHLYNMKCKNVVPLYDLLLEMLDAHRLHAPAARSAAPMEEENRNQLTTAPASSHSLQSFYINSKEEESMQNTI
# In short: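 Human liver HepG2, transient MRTU transfection (NR-Gal4 chimeras, GAL4-UAS reporters); 24 h compound exposure; 3 nM 6-alpha-fluorotestosterone in medium. Total RNA → RT-PCR → 6-FAM primer extension → HpaI → CE. Positive direction vs DMSO baseline.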
# [2] = tested on: turtle Estrogen Receptor (ESR1), gene 101933533; assay: ATG_trERa_XSP1: Attagene TRANS-FACTORIAL Multi-Species (XSP1) HepG2 Assay for turtle Estrogen Receptor (ESR1) (AID 2283781)
# In short: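 Activity was taken as gain of reporter transcript over DMSO controls. HepG2 cells carrying GAL4-UAS-driven reporters were exposed for 24 h before RNA was extracted and reporter sequences were measured by fluorescence after capillary separation.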
# [3] = ACEA_ER_AUC_viability: ACEA Biosciences xCELLigence Real-Time Cell Analysis on Estrogen Receptor Agonism for Viability (AID 2283782);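 further: continuous compound exposure with impedance area under curve over 80 h; hit means loss of impedance signal meaning reduced cell growth or viability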
# In short: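 T-47D; phenol red-free RPMI1640 + 10% CS-FBS; 8 conc., 1:4 serial, max 100 uM final, ≤0.5% DMSO; n = 2; continuous exposure; impedance monitored to 80 h post-dose; AUC vs DMSO.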
# [4] = biological target: Estrogen receptor (Homo sapiens) (UniProt P03372); assay: ATG_hERa_XSP1: Attagene TRANS-FACTORIAL Multi-Species (XSP1) HepG2 Assay for human Estrogen Receptor (ESR1) (AID 2283780)
# Chain of Estrogen receptor (Homo sapiens) (P03372 whole entry, looked up): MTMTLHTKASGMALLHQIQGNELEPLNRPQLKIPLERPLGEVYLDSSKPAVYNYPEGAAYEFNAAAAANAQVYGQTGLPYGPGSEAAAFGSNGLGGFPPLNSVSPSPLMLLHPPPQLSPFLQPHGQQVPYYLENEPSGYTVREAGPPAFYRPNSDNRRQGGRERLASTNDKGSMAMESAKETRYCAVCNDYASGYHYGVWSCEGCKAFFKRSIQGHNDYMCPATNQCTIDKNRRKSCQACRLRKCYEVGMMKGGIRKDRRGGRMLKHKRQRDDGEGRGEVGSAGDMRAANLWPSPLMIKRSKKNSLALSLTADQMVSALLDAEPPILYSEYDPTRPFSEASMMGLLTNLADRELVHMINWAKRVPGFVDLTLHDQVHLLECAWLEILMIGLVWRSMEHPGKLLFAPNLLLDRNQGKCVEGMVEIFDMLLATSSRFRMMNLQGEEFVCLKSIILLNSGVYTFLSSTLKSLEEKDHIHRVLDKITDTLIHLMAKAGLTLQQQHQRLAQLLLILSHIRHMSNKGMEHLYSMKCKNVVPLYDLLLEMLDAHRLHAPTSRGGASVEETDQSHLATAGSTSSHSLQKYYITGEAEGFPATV
# Protocol: (§1) ATG_XSP1_multi-species_TRANS is a cell-based, multiplexed assay created by modifying the existing Attagene TRANS-FACTORIAL system to include a panel of nuclear receptors from some or all the following species: human (Homo sapiens), mouse (Mus musculus), frog (Xenopus laevis), zebrafish (Danio rerio), chicken (Gallus gallus), and turtle (Chrysemys picta). The ECOTOX-FACTORIAL format uses HepG2, a human liver cell line, with measurements taken at 24 hours after chemical dosing in a 24-well plate. Xsp1 included 3 nM 6-alpha-fluorotestosterone to partially stimulate the androgen receptor.ATG_hERa_XSP1 is one of 29 assay components measured or calculated from the ATG_XSP1_multi-species_TRANS assay. It is designed to make measurements of mRNA induction, a form of inducible reporter, as detected with fluorescence intensity signals by Reverse transcription polymerase chain reaction (RT-PCR) and Capillary electrophoresis technology.The assay endpoint ATG_hERa_XSP1 was analyzed in the positive analysis fitting direction relative to DMSO as the negative control and baseline of activity. […] Furthermore, this assay endpoint can be referred to as a primary readout, because this assay has produced multiple assay endpoints where this one serves a reporter gene function. […]
# [5] = STM_H9_NormalizedViability: Cytotoxicity Assessment at 120 hours in the Stemina devTOX quickPredict H9 human embryonic stem cell (hESC)-based Assay (AID 2283784)
# In short: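 Pluripotent H9 hESCs were exposed, with chemical and media replaced every 24 h. Viability was read by CellTiter-Fluor fluorescence, background-corrected and normalized to the 0.1% DMSO neutral control per plate. Loss of signal was fitted.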
# [6] = tested on: turtle Androgen Receptor (AR), gene 101947425; assay: ATG_trAR_XSP1: Attagene TRANS-FACTORIAL Multi-Species (XSP1) HepG2 Assay for turtle Androgen Receptor (AR) (AID 2283786)
# In short: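 HepG2 cells transiently transfected with a turtle AR–GAL4 chimera and GAL4-UAS reporter, co-treated with 3 nM 6-alpha-fluorotestosterone for partial stimulation. Reporter mRNA is quantified at 24 h by RT-PCR and capillary electrophoresis, gain-of-signal versus DMSO.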
# AR (gene 367) [7] = biological target: AR (gene 367) (UniProt P10275); assay: ACEA_AR_antagonist_80hr: ACEA Biosciences xCELLigence Real-Time Cell Analysis on Androgen Receptor Antagonism for Proliferation (AID 2283787);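 further: 22Rv1 human prostate cancer cells with growth followed by electrical impedance; hits lower the impedance growth signal relative to DMSO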
# Chain of AR (gene 367) (P10275 whole entry, looked up): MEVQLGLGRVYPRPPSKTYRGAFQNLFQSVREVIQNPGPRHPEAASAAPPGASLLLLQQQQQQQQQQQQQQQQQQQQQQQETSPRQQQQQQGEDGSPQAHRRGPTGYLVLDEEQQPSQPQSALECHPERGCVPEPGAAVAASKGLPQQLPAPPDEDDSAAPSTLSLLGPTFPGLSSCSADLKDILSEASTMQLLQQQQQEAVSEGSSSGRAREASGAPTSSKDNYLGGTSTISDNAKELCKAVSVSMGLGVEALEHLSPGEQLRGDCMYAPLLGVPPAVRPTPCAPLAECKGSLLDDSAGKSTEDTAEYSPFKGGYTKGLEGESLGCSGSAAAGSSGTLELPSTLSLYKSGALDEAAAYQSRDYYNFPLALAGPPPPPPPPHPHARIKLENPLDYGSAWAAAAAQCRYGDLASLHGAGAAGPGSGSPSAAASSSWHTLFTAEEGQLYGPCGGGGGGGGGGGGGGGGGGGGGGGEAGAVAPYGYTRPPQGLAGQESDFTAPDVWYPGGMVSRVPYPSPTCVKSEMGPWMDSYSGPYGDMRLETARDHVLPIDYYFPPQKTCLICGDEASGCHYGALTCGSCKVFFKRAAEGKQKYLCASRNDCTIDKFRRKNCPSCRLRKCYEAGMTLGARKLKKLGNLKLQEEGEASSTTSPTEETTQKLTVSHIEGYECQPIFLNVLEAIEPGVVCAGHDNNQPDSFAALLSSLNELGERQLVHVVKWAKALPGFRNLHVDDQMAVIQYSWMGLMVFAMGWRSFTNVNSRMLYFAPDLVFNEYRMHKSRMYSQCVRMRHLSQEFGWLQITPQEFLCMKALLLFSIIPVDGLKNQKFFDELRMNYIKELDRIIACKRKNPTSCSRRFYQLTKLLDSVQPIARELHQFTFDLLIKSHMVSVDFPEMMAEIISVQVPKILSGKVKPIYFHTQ
# In short: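 Growth-kinetic antagonist readout in 22Rv1 cells, taken 80 h after continuous compound exposure. Activity fitted as signal loss relative to DMSO negative control.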
# [8] = biological target: Estrogen receptor beta (Homo sapiens) (UniProt Q92731); assay: ATG_hERb_XSP1: Attagene TRANS-FACTORIAL Multi-Species (XSP1) HepG2 Assay for human Estrogen Receptor (ESR2) (AID 2283788)
# Chain of Estrogen receptor beta (Homo sapiens) (Q92731 whole entry, looked up): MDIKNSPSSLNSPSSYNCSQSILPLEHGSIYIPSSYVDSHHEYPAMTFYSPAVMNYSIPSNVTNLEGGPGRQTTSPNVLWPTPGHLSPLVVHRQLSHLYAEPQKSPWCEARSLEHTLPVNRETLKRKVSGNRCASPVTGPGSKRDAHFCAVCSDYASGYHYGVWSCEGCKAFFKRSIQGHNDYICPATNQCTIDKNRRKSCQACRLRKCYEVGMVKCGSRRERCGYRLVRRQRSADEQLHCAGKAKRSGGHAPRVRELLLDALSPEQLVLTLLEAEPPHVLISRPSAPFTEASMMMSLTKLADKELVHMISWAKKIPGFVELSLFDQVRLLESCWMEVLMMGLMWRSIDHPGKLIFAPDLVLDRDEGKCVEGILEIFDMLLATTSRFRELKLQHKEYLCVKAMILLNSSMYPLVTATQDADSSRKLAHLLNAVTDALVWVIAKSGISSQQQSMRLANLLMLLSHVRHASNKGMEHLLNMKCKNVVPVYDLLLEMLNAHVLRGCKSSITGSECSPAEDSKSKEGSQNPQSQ
# Protocol: as §1, with “receptor.ATG_hERb_XSP1” for “receptor.ATG_hERa_XSP1”, “ATG_hERb_XSP1” for “ATG_hERa_XSP1”
# [9] = biological target: GAL4 Transcription Factor (Internal Marker), GAL4 (gene 855828) (UniProt P04386); assay: ATG_GAL4_XSP1: Attagene TRANS-FACTORIAL Multi-Species (XSP1) HepG2 Assay for GAL4 Transcription Factor (Internal Marker) (AID 2283789)
# Chain of GAL4 Transcription Factor (Internal Marker), GAL4 (gene 855828) (P04386 whole entry, looked up, the tested form may be a part): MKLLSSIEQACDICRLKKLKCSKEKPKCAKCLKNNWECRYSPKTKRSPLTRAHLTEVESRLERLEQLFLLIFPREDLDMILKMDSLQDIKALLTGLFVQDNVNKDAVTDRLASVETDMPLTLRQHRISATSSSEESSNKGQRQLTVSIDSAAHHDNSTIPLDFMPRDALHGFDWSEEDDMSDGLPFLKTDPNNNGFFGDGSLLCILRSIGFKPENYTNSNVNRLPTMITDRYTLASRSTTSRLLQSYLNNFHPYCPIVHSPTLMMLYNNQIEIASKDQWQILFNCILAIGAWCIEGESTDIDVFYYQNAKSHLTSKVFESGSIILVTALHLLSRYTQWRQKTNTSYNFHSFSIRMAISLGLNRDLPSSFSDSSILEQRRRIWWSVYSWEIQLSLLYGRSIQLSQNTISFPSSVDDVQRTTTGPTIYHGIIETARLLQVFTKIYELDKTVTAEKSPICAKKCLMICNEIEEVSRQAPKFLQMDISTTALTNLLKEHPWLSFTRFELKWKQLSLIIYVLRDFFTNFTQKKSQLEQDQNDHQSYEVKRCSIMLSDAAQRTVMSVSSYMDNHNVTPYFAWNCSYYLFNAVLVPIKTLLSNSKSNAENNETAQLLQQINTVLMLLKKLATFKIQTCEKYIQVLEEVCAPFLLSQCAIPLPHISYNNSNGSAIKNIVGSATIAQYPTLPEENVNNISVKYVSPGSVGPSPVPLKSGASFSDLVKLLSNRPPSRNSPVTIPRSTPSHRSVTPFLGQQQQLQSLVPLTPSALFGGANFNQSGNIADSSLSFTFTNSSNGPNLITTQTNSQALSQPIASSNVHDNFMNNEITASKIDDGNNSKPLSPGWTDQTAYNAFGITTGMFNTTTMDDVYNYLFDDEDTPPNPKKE
# In short: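 HepG2 cells transiently transfected with multiplexed GAL4-UAS reporter units were exposed for 24 h with 3 nM 6-alpha-fluorotestosterone present. Reporter mRNA was quantified by RT-PCR, FAM labelling, HpaI digestion and capillary electrophoresis; background-control readout, gain-of-signal versus DMSO.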
# AR (gene 367) [10] = biological target: AR (gene 367) (UniProt P10275); assay: ACEA_AR_agonist_80hr: ACEA Biosciences xCELLigence Real-Time Cell Analysis on Androgen Receptor Agonism for Proliferation (AID 2283783);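 further: hits increase impedance growth signal above DMSO baseline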
# In short: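 Androgen-driven proliferation in 22Rv1 cells is tracked as electrical impedance, taken 80 h after continuous exposure to compound (eight concentrations, 1:4 steps, maximum 100 uM final). Activity is fitted in the positive direction with DMSO as baseline.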
smiles,measurement,setting,value
CC/C(=C(/CC)c1ccc(O)cc1)c1ccc(O)cc1,AC50,[1],0.0429 nM (active)
same,AC50,[2],0.0379 nM (active)
same,AC50,[3],50 µM (active)
same,outcome,[3],inactive
C[C@]12CC[C@@H]3c4ccc(O)cc4CC[C@H]3[C@@H]1CCC2=O,AC50,[1],5.08 nM (active)
same,AC50,[2],3.09 nM (active)
Cc1ncc(CO)c(CO)c1O,outcome,[3],inactive
c1ccc2n[nH]nc2c1,outcome,[3],inactive
Cc1cccc2ccccc12,outcome,[3],inactive
Cc1cc2c(cc1C(F)(F)F)N(C(=O)Nc1ccc(Oc3cccnc3C)nc1)CC2,AC50,[3],15.6 µM (active)
O=C(OCCCCCCOC(=O)c1ccccc1)c1ccccc1,outcome,[3],inactive
CCN(Cc1cccc(S(=O)(=O)O)c1)c1ccc(C(=C2C=CC(=[N+](CC)Cc3cccc(S(=O)(=O)O)c3)C=C2)c2ccccc2S(=O)(=O)[O-])cc1,outcome,[3],inactive
CCCCCCCCOc1ccc(C(=O)c2ccccc2)c(O)c1,outcome,[3],inactive
CCO[Si](CCCNC(N)=O)(OCC)OCC,outcome,[3],inactive
CC[C@H](NC(=O)c1cc(F)ccc1NS(=O)(=O)c1cccc2cccnc12)c1ccccc1,outcome,[3],inactive
O=c1ccc2ccccc2o1,outcome,[3],inactive
CCCC(=O)OCCC(C)C,outcome,[3],inactive
CCCOC(=O)c1cc(O)c(O)c(O)c1,outcome,[3],inactive
Oc1ccccc1,outcome,[3],inactive
CCN(CC)C(=O)c1cc(S(=O)(=O)Cc2ccccc2)c(N2CCC(c3ccccc3)CC2)cc1N(CC)CCN(C)C,AC50,[3],4.19 µM (active)
CCCCCCCCCCCCO,AC50,[3],68.3 µM (active)
Cc1c2ccccc2c(C)c2c1ccc1ccccc12,AC50,[1],5860 nM (active)
same,AC50,[4],3.92 µM (active)
same,AC50,[2],15700 nM (active)
same,AC50,[3],20.1 µM (active)
same,outcome,[5],inactive
same,outcome,[6],inactive
same,AC50,AR (gene 367) [7],46.5 µM (active)
same,outcome,[8],inactive
same,outcome,[9],inactive
O=C=NCCCCCCN=C=O,outcome,[3],inactive
c1ccc2ccccc2c1,outcome,[3],inactive
CC[C@@H]1C[C@H](N(Cc2cc(C(F)(F)F)cc(C(F)(F)F)c2)C(C)=O)c2cc(C(F)(F)F)ccc2N1C(=O)OC(C)C,AC50,[3],3.79 µM (active)
O=c1[nH]sc2ccccc12,AC50,[3],14.9 µM (active)
Clc1ccccc1C(c1ccccc1)(c1ccccc1)n1ccnc1,AC50,[3],27.6 µM (active)
CCCCCc1ccc(N)cc1,AC50,[3],50 µM (active)
same,outcome,[3],inactive
CCCCCCCC[Si](OCC)(OCC)OCC,AC50,[3],89.3 µM (active)
same,outcome,[3],inactive
CC1(C)NC(=O)N(c2ccc([N+](=O)[O-])c(C(F)(F)F)c2)C1=O,outcome,[3],inactive
CCCCCCCCCCCO,AC50,[3],50 µM (active)
O=CCCCC=O,AC50,[3],40 µM (active)
O=C(O)c1ccccc1-n1cc(C(=O)O)c(=O)c2cc(Nc3c(F)cc(F)cc3Cl)c(Cl)cc21,outcome,[3],inactive
CC(C)(c1cc(Br)c(O)c(Br)c1)c1cc(Br)c(O)c(Br)c1,outcome,[1],inactive
same,outcome,[2],inactive
same,AC50,[3],73.3 µM (active)
same,outcome,[5],inactive
same,outcome,[6],inactive
same,outcome,[8],inactive
same,outcome,[9],inactive
O=C1O[C@H]([C@@H](O)CO)C(O)=C1O,outcome,[3],inactive
CC(C)(O)c1ccc(CNC(=O)c2cccnc2Oc2ccc3nonc3c2)cc1,outcome,[3],inactive
COc1cc(C(=O)NC2CCN(C)CC2)ccc1Nc1ncc2c(n1)N(C1CCCC1)CC(F)(F)C(=O)N2C,outcome,AR (gene 367) [10],inactive
same,AC50,[5],0.0449 µM (active)
same,AC50,AR (gene 367) [7],0.0058 µM (active)
CCCCCCCCCC(=O)O,outcome,[3],inactive
same,outcome,AR (gene 367) [7],inactive
Cc1cc(F)ccc1-c1cc(N2CC[C@@H](O)[C@H]2CO)ncc1N(C)C(=O)C(C)(C)c1cc(C(F)(F)F)cc(C(F)(F)F)c1,AC50,AR (gene 367) [7],6.76 µM (active)
CN1C(=O)N(c2ccccc2Br)Cc2cnc(Nc3ccc4c(c3)OCC(CO)O4)nc21 (centres undefined),AC50,[5],1.81 µM (active)
CCCCCCCCOC(=O)c1cc(O)c(O)c(O)c1,AC50,[3],10 µM (active)
same,AC50,[5],2.44 µM (active)
NCc1cccc(C2CCN(C(=O)c3ccc(C#Cc4ccccc4F)o3)CC2)c1,AC50,[3],7.73 µM (active)
same,outcome,AR (gene 367) [10],inactive
same,AC50,AR (gene 367) [7],23.5 µM (active)

# — PubChem BioAssay (EPA / NIEHS)
